Data: PubChem BioAssay (NCATS)
Results filed as inconclusive are left out. Activity calls are given as the source filed them. Unless noted, calls follow the shape of the dose curve; as a rule, active = well fitted curve in the direction sought with a large enough effect; inconclusive = small, poorly fitted or top-dose-only effect, or another doubt; inactive = no such curve, though single readings can be large; an effect the other way counts as inactive or inconclusive.

Key:
[1] = qHTS drug screen for cell cycle checkpoint inhibitors in PARPi-resistant BRCA-mutant ovarian cancer cell lines. (AID 1963452; calls by dose curve); conditions: PEO1/OlaR viability, CellTiter-Glo luminescence, 96 h, stronger effect = lower value
Outline: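 PEO1, PEO4 and PEO1/OlaR ovarian cancer cells, 600 per well, exposed 96 h at 37C to a dilution series. Viability read by CellTiter-Glo luminescence, normalized to DMSO and empty wells; activity summarized as Z-AUC.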

[2] = qHTS profiling for inhibitors of Plasmodium falciparum proliferation (AID 504749); also: potency is read from the fitted curve at half-maximal effect;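 as to activity, negative = inhibition: 0% = DMSO vehicle and full inhibition = artemisinin control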; as to all read-outs here: nearly all actives have a fitted effect of over 60% in size; conditions: P. falciparum in erythrocytes, SYBR Green DNA, 72 h; for activity, negative = inhibition: at 28.7 µM (top of the series)
Outline: (§1)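 Fluorescence of SYBR Green-bound parasite DNA, read at 485/535 nm, served as the growth measure. Infected erythrocytes were cultured with compound 72 h; artemisinin (0.29 uM) and DMSO wells defined the normalization range.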

3D7 = experiment: as above; conditions: P. falciparum in erythrocytes, SYBR Green DNA, 72 h; series mostly up to 28.7 µM
Outline: as §1

7G8 = experiment: as above; conditions: P. falciparum in erythrocytes, SYBR Green DNA, 72 h; series mostly up to 28.7 µM
Outline: as §1

AA1029 = experiment: as above; conditions: P. falciparum in erythrocytes, SYBR Green DNA, 72 h; series mostly up to 28.7 µM
Outline: as §1

AS120 = experiment: as above; conditions: P. falciparum in erythrocytes, SYBR Green DNA, 72 h; series mostly up to 28.7 µM
Outline: as §1

ATS189 = experiment: as above; conditions: P. falciparum in erythrocytes, SYBR Green DNA, 72 h; series mostly up to 28.7 µM
Outline: as §1

ATS95 = experiment: as above; conditions: P. falciparum in erythrocytes, SYBR Green DNA, 72 h; series mostly up to 28.7 µM
Outline: as §1

C2A = experiment: as above; conditions: P. falciparum in erythrocytes, SYBR Green DNA, 72 h; series mostly up to 28.7 µM
Outline: as §1

CP185 = experiment: as above; conditions: P. falciparum in erythrocytes, SYBR Green DNA, 72 h; series mostly up to 28.7 µM
Outline: as §1

CP191 = experiment: as above; conditions: P. falciparum in erythrocytes, SYBR Green DNA, 72 h; series mostly up to 28.7 µM
Outline: as §1

CP192 = experiment: as above; conditions: P. falciparum in erythrocytes, SYBR Green DNA, 72 h; series mostly up to 28.7 µM
Outline: as §1

CP194 = experiment: as above; conditions: P. falciparum in erythrocytes, SYBR Green DNA, 72 h; series mostly up to 28.7 µM
Outline: as §1

[3] = KB-3-1 P-gp reporter qHTS against the NCATS DSHEA and TCM libraries (AID 1919975); conditions: KB-3-1 parental cells, CellTiter-Glo luminescence viability, 72 h; series mostly up to 26.1 µM; also: 0% is about no effect
Outline: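 Parental KB-3-1 human cervical adenocarcinoma cells (500 cells/well, DMEM + 10% FBS) were treated with substances for ~72 h at 37C; viability was read by CellTiter-Glo luminescence.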

[4] = target: Cytochrome P450 1A2 (Homo sapiens) (UniProt P05177); experiment: qHTS for inhibitors of CYPIA2 against the NCATS DSHEA and TCM libraries (AID 1919976); conditions: recombinant CYP1A2 enzyme activity, luminescence; series mostly up to 37 µM;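 also: light from luciferin formed by CYP1A2 from a pro-luciferin substrate; % is scaled to controls: 0 for no effect and ±100 for the full control effect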
Cytochrome P450 1A2 (Homo sapiens), sequence (P05177 whole entry, looked up): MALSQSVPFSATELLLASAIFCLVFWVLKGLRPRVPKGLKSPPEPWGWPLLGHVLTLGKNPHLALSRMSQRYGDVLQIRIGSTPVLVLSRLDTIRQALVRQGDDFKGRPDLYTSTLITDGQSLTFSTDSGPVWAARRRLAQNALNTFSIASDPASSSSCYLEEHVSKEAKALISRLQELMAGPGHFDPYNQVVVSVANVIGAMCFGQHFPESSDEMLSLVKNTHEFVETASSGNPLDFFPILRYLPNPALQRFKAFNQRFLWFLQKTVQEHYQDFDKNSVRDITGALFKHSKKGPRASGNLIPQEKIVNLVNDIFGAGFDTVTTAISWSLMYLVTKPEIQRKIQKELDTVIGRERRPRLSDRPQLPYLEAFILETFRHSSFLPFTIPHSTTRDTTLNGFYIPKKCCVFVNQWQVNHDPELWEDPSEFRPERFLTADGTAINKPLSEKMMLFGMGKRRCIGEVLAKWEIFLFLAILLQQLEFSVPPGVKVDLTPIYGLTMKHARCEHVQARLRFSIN
Outline: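 Furafylline served as the plate control. Compounds met CYP1A2 and pro-luciferin substrate 15 min before NADPH regeneration solution (1x) was added; after 30-45 min at RT, P450-Glo reagent was added for 30 min and luminescence was measured.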

[5] = qHTS Counterscreen for compound interference against the NCATS DSHEA and TCM libraries (AID 1919978); conditions: firefly luciferase detection reagent interference, luminescence; also: % of control where 0% means no effect
Outline: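 D-luciferin (1 uM final) or 100 mM potassium phosphate buffer alone was preincubated 15 min at RT with compounds (19.5 nM to 39.8 uM final). Luciferin detection reagent was then added and luminescence read after 30 min at RT.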

[6] = Dual reporter qHTS for agonist of Pregnane X Receptor (hPXR) against the NCATS DSHEA and TCM libraries: Fluorescence readout (AID 1920058); conditions: PXR dual reporter cells; series mostly up to 40 µM; also: 0% is about no effect
Outline: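 In this qHTS counter-read, reporter-bearing HepG2 cells in charcoal-stripped serum received substances for approximately 24 h before viability was assessed fluorometrically with CellTiter-Fluor.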

[7] = target: Nuclear receptor subfamily 1 group I member 2 (Homo sapiens) (UniProt O75469); experiment: Dual reporter qHTS for antagonist of Pregnane X Receptor (hPXR) against the NCATS DSHEA and TCM libraries: Luminescence Readout (AID 1920060); conditions: hPXR dual reporter cells, luciferase luminescence, antagonist mode; series mostly up to 40 µM; also: 0% is about no effect
Nuclear receptor subfamily 1 group I member 2 (Homo sapiens), sequence (O75469 whole entry, looked up): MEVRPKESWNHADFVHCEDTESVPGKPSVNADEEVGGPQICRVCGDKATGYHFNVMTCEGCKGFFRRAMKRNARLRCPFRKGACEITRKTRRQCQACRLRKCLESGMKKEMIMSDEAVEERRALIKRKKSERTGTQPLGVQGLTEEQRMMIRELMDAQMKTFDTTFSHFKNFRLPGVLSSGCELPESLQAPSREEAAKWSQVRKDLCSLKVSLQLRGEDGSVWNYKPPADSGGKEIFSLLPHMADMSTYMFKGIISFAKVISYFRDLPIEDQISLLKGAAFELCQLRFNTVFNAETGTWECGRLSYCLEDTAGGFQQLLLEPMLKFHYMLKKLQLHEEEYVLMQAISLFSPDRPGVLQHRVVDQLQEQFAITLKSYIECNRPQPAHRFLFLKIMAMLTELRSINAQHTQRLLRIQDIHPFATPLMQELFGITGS
Outline: (§2)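 Rifampicin-stimulated (2 uM final) hPXR-luciferase HepG2 cells were treated for 24 h with DSNP/TCM substances. Viability came from CellTiter-Fluor fluorescence, reporter activity from ONE-Glo luminescence.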

[8] = Dual reporter qHTS for antagonist of Pregnane X Receptor (hPXR) against the NCATS DSHEA and TCM libraries: Fluorescence Readout (AID 1920061); conditions: PXR dual reporter cells, antagonist mode; series mostly up to 40 µM; also: 0% is about no effect
Outline: as §2

[9] = target: Nuclear receptor subfamily 1 group I member 2 (Homo sapiens) (UniProt O75469); experiment: Dual reporter qHTS for agonist of Pregnane X Receptor (hPXR) against the NCATS DSHEA and TCM libraries: Luminescence readout (AID 1920059); conditions: hPXR dual reporter cells, luciferase luminescence agonist; series mostly up to 40 µM; also: 0% is about no effect
Outline: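 hPXR-LucHepG2 cells in phenol red-free DMEM with 5% charcoal-stripped FBS, 2000 cells/well, attached 5 h, then exposed 24 h at 37C to compounds; rifampicin as positive agonist control (2.8 nM–92 uM). Luciferase luminescence read.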

[10] = measured here: PEO1 parental Z-AUC

CC(=O)NCCCS(=O)(=O)O
1.03: Z-AUC ([1]; measured here: PEO4 Z-AUC)
inactive: Z-AUC [1] 1.02 | activity, negative = inhibition ([2]; parasite line A) 2.58% | activity, negative = inhibition ([2]; parasite line B) 11.9% | Potency (3D7) | Potency (7G8) | Potency (AA1029) | Potency (AS120) | Potency (ATS189) | Potency (ATS95) | Potency (C2A) | Potency (CP185) | Potency (CP191) | Potency (CP192) | Potency (CP194)
1.45: Z-AUC [1, 10]

C=C1CC[C@H](O)CC1=C/C=C1\CCC[C@]2(C)[C@@H]([C@H](C)/C=C/[C@H](C)C(C)C)CC[C@@H]12
inactive: outcome [3] | Potency [4] | max response [5] -0.883% | outcome [6] | outcome [7] | outcome [8]

CC/C=C\C/C=C\C/C=C\C/C=C\C/C=C\C/C=C\CCC(=O)O
active: Potency (7G8) 12.6 µM
inactive: outcome [3] | Potency [4] | max response [5] -0.949% | outcome [6] | Potency [9] | outcome [7] | outcome [8] | activity, negative = inhibition ([2]; parasite line A) -24.9% | activity, negative = inhibition ([2]; parasite line B) -13.6% | Potency (3D7) | Potency (AA1029) | Potency (AS120) | Potency (ATS189) | Potency (ATS95) | Potency (C2A) | Potency (CP185) | Potency (CP191) | Potency (CP192) | Potency (CP194)

CC(C)=CCC/C(C)=C/CC/C(C)=C/CC/C(C)=C/CC1=C(C)C(=O)c2ccccc2C1=O
inactive: Potency [4] | max response [5] -2.14% | outcome [6] | outcome [7] | outcome [8]

CNC(=O)[C@H](Cc1c[nH]c2ccccc12)NC(=O)[C@@H](CC(=O)NO)CC(C)C
active: Potency ([2]; parasite line A) 11.2 µM | Potency (3D7) 10 µM | Potency (7G8) 11.2 µM
inactive: Z-AUC [1] 0.599 | Potency (AA1029) | Potency (ATS189)
0.54: Z-AUC [1, 10]
0.809: Z-AUC ([1]; measured here: PEO4 Z-AUC)

C=CC[N+]1([C@H]2C[C@H]3[C@@H]4CC[C@H]5C[C@H](O)[C@@H](N6CCOCC6)C[C@]5(C)[C@H]4CC[C@]3(C)[C@H]2OC(C)=O)CCCC1
1.23: Z-AUC [1, 10]
inactive: Z-AUC [1] 1.19 | Potency (3D7)
active: Potency (AA1029) 11.2 µM
0.984: Z-AUC ([1]; measured here: PEO4 Z-AUC)

COC(=O)C(CN)c1c[nH]c2ccc(OC)cc12 (configuration not stated)
inactive: activity, negative = inhibition ([2]; parasite line A) -3.75% | activity, negative = inhibition ([2]; parasite line B) -2.84% | Potency (3D7) | Potency (7G8) | Potency (AA1029) | Potency (AS120) | Potency (ATS189) | Potency (ATS95) | Potency (C2A) | Potency (CP185) | Potency (CP191) | Potency (CP192) | Potency (CP194)

CCCOC(=O)c1ccccc1O
inactive: activity, negative = inhibition ([2]; parasite line A) 3.1% | activity, negative = inhibition ([2]; parasite line B) 6.22% | Potency (3D7) | Potency (7G8) | Potency (AA1029) | Potency (AS120) | Potency (ATS189) | Potency (ATS95) | Potency (C2A) | Potency (CP185) | Potency (CP191) | Potency (CP192) | Potency (CP194)

OC[C@H]1O[C@@H]2O[C@H]3[C@H](O)[C@@H](O)[C@@H](O[C@H]4[C@H](O)[C@@H](O)[C@@H](O[C@H]5[C@H](O)[C@@H](O)[C@@H](O[C@H]6[C@H](O)[C@@H](O)[C@@H](O[C@H]7[C@H](O)[C@@H](O)[C@@H](O[C@H]1[C@H](O)[C@H]2O)O[C@@H]7CO)O[C@@H]6CO)O[C@@H]5CO)O[C@@H]4CO)O[C@@H]3CO
inactive: activity, negative = inhibition ([2]; parasite line A) 6.28% | activity, negative = inhibition ([2]; parasite line B) 7.95% | Potency (3D7) | Potency (7G8) | Potency (AA1029) | Potency (AS120) | Potency (ATS189) | Potency (ATS95) | Potency (C2A) | Potency (CP185) | Potency (CP191) | Potency (CP192) | Potency (CP194)

Cc1cc2nc3c(=O)[nH]c(=O)nc-3n(C[C@H](O)[C@H](O)[C@H](O)COP(=O)(O)OP(=O)(O)OC[C@H]3O[C@@H](n4cnc5c(N)ncnc54)[C@H](O)[C@@H]3O)c2cc1C
inactive: activity, negative = inhibition ([2]; parasite line A) -1.67% | activity, negative = inhibition ([2]; parasite line B) 14.9% | Potency (3D7) | Potency (7G8) | Potency (AA1029) | Potency (AS120) | Potency (ATS189) | Potency (ATS95) | Potency (C2A) | Potency (CP185) | Potency (CP191) | Potency (CP192) | Potency (CP194)

CC12CCC(C[N+](C)(CCC[N+](C)(C)C)C1)C2(C)C (configuration not stated)
inactive: activity, negative = inhibition ([2]; parasite line A) 7.03% | activity, negative = inhibition ([2]; parasite line B) 18.6% | Potency (3D7) | Potency (7G8) | Potency (AA1029) | Potency (AS120) | Potency (ATS189) | Potency (ATS95) | Potency (C2A) | Potency (CP185) | Potency (CP191) | Potency (CP192) | Potency (CP194)

CC(C)CCCC(C)NC(C)C (configuration not stated)
inactive: activity, negative = inhibition ([2]; parasite line A) -16.1% | activity, negative = inhibition ([2]; parasite line B) -1.21% | Potency (3D7) | Potency (7G8) | Potency (AA1029) | Potency (AS120) | Potency (ATS189) | Potency (ATS95) | Potency (C2A) | Potency (CP185) | Potency (CP191) | Potency (CP192) | Potency (CP194)

FC(F)(F)C(F)(F)C(F)(F)C(F)(F)C(F)(F)C(F)(F)F
inactive: activity, negative = inhibition ([2]; parasite line A) 2.24% | activity, negative = inhibition ([2]; parasite line B) 2.03% | Potency (3D7) | Potency (7G8) | Potency (AA1029) | Potency (AS120) | Potency (ATS189) | Potency (ATS95) | Potency (C2A) | Potency (CP185) | Potency (CP191) | Potency (CP192) | Potency (CP194)

COc1ccc2c(c1)OC(C)(C)C(c1ccccc1)C2c1ccc(OCCN2CCCC2)cc1 (configuration not stated)
active: Potency ([2]; parasite line A) 2.24 µM | Potency ([2]; parasite line B) 3.98 µM | Potency (3D7) 3.16 µM | Potency (7G8) 2.82 µM | Potency (AA1029) 3.55 µM | Potency (AS120) 3.16 µM | Potency (ATS189) 3.55 µM | Potency (ATS95) 5.01 µM | Potency (C2A) 4.47 µM | Potency (CP185) 3.98 µM | Potency (CP191) 2.51 µM | Potency (CP192) 10.7 µM | Potency (CP194) 6.75 µM

[O]=[Bi][O]C(=O)[O][Bi]=[O]
active: Potency (7G8) 10 µM
inactive: activity, negative = inhibition ([2]; parasite line A) 3.84% | activity, negative = inhibition ([2]; parasite line B) -1.66% | Potency (3D7) | Potency (AA1029) | Potency (AS120) | Potency (ATS189) | Potency (ATS95) | Potency (C2A) | Potency (CP185) | Potency (CP191) | Potency (CP192) | Potency (CP194)
